Growth inhibition data for ten compounds are collected here from PubChem BioAssay (NCI).

This is part of a sample that, as a whole, favours compounds with a hit. Of some 79,000 tested, about 15% had one in any assay. Unmarked numbers belong to inactive results. Calls of active or inactive are those of the source. No stated cut-off is given here; in the data, active means growth inhibition above about 70%; inactive means the rest.

The nature of assay [1]: NCI Yeast Anticancer Drug Screen. Data for the rad50 strain (AID 155).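 Further: 0% = growth of vehicle-only cultures of the same strain.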 Particulars: S. cerevisiae rad50 strain growth inhibition, hits give high values. The gist of the method:
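Compounds were tested on a yeast strain with an engineered DNA damage repair alteration; the reported value is growth inhibition normalised to vehicle treatment.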

Assay [2] in a line: NCI Yeast Anticancer Drug Screen. Data for the mec2-1 strain (AID 157). Particulars: S. cerevisiae mec2-1 strain, hits give high values. In short, it runs like this:
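Test agents were screened against the mec2-1 yeast strain, with defined DNA repair or cell cycle alteration. Growth was scored as inhibition against vehicle-only controls.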

Assay [3] is described as follows: NCI Yeast Anticancer Drug Screen. Data for the sgs1 mgt1 strain (AID 161).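 Further: 0% = growth of cultures given vehicle only.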 Particulars: S. cerevisiae sgs1 mgt1 strain, hits give high values. The gist of the method: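 Read-out: growth inhibition vs vehicle controls. Cells: mutant yeast strain deficient in DNA damage repair.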
The nature of assay [4]: NCI Yeast Anticancer Drug Screen. Data for the cln2 rad14 strain (AID 165).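 Further: 0% = growth equal to vehicle treated cultures.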 Particulars: S. cerevisiae cln2 rad14 strain, hits give high values. The gist of the method:
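Growth of compound-exposed yeast (cln2 rad14 genotype) measured and expressed as inhibition relative to vehicle.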

Assay [5] can be described thus: NCI Yeast Anticancer Drug Screen. Data for the bub3 strain (AID 167). Particulars: S. cerevisiae bub3 mutant strain, hits give high values. The gist of the method: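 Growth of a checkpoint-deficient yeast mutant is measured after compound exposure. Values represent inhibition relative to vehicle.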
Assay [6] is described as follows: NCI Yeast Anticancer Drug Screen. Data for the mlh1 rad18 strain (AID 175). Particulars: S. cerevisiae mlh1 rad18 strain growth inhibition, hits give high values. In short, it runs like this: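 In this whole-cell yeast screen, a strain with altered DNA damage repair is challenged with compound, and its growth is measured against matched vehicle-treated controls.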

[7] abbreviates: at 5.0 µM (retest, dose inferred, filed as 0.5).
Where [8] appears, read: at 50.0 µM (retest, dose inferred, filed as 5.0).

With `CCOC(=O)C(CCc1ccccc1[N+](=O)[O-])C(C)=O` (stereo not given), the growth inhibition in assay [1] (setting [7]) was 4%; in assay [1] (setting [8]) it was 61%; in assay [1] (at 50.0 µM), 78.9% (active); in assay [2] (setting [7]), 2%; in assay [2] (setting [8]), 11%; in assay [2] (at 50.0 µM), 27.6%. Also, the growth inhibition in assay [3] (setting [7]) was -3%; in assay [3] (setting [8]), 42%; in assay [3] (at 50.0 µM) it was 66.8%; in assay [4] (setting [7]), -1%; in assay [4] (setting [8]), 8%; in assay [4] (at 50.0 µM) it was -8.55%. Moreover, the growth inhibition in assay [5] (setting [7]) is -3%; in assay [5] (setting [8]), 8%; in assay [5] (at 50.0 µM), 54%; in assay [6] (setting [7]), -20%; in assay [6] (setting [8]) it was 45%; in assay [6] (at 50.0 µM) it was 69.7%.

On to `CS(=O)(=O)OCCCN(CCCOS(C)(=O)=O)c1ccc(C=Nc2ccc(-c3csc(COc4ccc(Br)cc4Br)n3)cc2)cc1`, for which the growth inhibition in assay [1] (setting [7]) is 18%; in assay [1] (setting [8]), 83% (active); in assay [1] (at 50.0 µM), 86.3% (active); in assay [2] (setting [7]), 6%; in assay [2] (setting [8]) it was 83% (active); in assay [2] (at 50.0 µM), 92.8% (active). The growth inhibition in assay [3] (setting [7]) is 13%; in assay [3] (setting [8]), 82% (active); in assay [3] (at 50.0 µM), 90% (active); in assay [4] (setting [7]) it was 0%; in assay [4] (setting [8]), 83% (active); in assay [4] (at 50.0 µM) it was 85.8% (active). Besides, the growth inhibition is 5% in assay [5] (setting [7]); 90% (active) in assay [5] (setting [8]); 89.2% (active) in assay [5] (at 50.0 µM); 17% in assay [6] (setting [7]); 85% (active) in assay [6] (setting [8]); 90.7% (active) in assay [6] (at 50.0 µM).

For `O/N=C/c1cc(Cl)cc(Cl)c1O`, the growth inhibition in assay [1] (setting [7]) was 96% (active); in assay [1] (setting [8]), 96% (active); in assay [1] (at 50.0 µM) it was 97.7% (active); in assay [2] (setting [7]), 93% (active); in assay [2] (setting [8]) it was 89% (active); in assay [2] (at 50.0 µM) it was 95.1% (active). Further, the growth inhibition is 53% in assay [3] (setting [7]); 47% in assay [3] (setting [8]); 98% (active) in assay [3] (at 50.0 µM); 80% (active) in assay [4] (setting [7]); 94% (active) in assay [4] (setting [8]); 96.7% (active) in assay [4] (at 50.0 µM). Moreover, the growth inhibition in assay [5] (setting [7]) was 85% (active); in assay [5] (setting [8]), 94% (active); in assay [5] (at 50.0 µM), 73.5% (active); in assay [6] (setting [7]), 97% (active); in assay [6] (setting [8]) it was 95% (active); in assay [6] (at 50.0 µM) it was 97.8% (active).

As for `CCCCn1cnc2c(SCc3ccc(F)cc3)nc(N)nc21`, the growth inhibition in assay [1] (setting [7]) is -1%; in assay [1] (setting [8]), 48%; in assay [1] (at 50.0 µM), 46.3%; in assay [2] (setting [7]), 1%; in assay [2] (setting [8]), 59%; in assay [2] (at 50.0 µM) it was 46.6%. For the same compound, the growth inhibition in assay [3] (setting [7]) was -3%; in assay [3] (setting [8]), 16%; in assay [3] (at 50.0 µM), 39.1%; in assay [4] (setting [7]), -15%; in assay [4] (setting [8]) it was 49%; in assay [4] (at 50.0 µM), 44.8%. The growth inhibition was 0% in assay [5] (setting [7]); 45% in assay [5] (setting [8]); 90.1% (active) in assay [5] (at 50.0 µM); 0% in assay [6] (setting [7]); 30% in assay [6] (setting [8]); 66.9% in assay [6] (at 50.0 µM).

As to `Cn1c(-c2ccc(/C=N/NC(N)=NCCCCCCN=C(N)N/N=C/c3ccc(-c4c[n+]5ccccc5n4C)cc3)cc2)c[n+]2ccccc12`, the growth inhibition in assay [1] (setting [7]) is 97% (active); in assay [1] (setting [8]), 98% (active); in assay [1] (at 50.0 µM), 98.2% (active); in assay [2] (setting [7]), 97% (active); in assay [2] (setting [8]) it was 98% (active); in assay [2] (at 50.0 µM), 96.8% (active). For the same compound, the growth inhibition in assay [3] (setting [7]) was 97% (active); in assay [3] (setting [8]), 98% (active); in assay [3] (at 50.0 µM), 97.2% (active); in assay [4] (setting [7]), 95% (active); in assay [4] (setting [8]), 98% (active); in assay [4] (at 50.0 µM), 89.3% (active). Moreover, the growth inhibition in assay [5] (setting [7]) is 97% (active); in assay [5] (setting [8]) it was 99% (active); in assay [5] (at 50.0 µM), 97.3% (active); in assay [6] (setting [7]), 97% (active); in assay [6] (setting [8]) it was 98% (active); in assay [6] (at 50.0 µM), 97.7% (active).

As to `CC(C)c1ccc2nc3ccc(C(=O)NCCN4CCN(c5ccccc5)CC4)cn3c(=O)c2c1`, the growth inhibition in assay [1] (setting [7]) is 18%; in assay [1] (setting [8]), 97% (active); in assay [1] (at 50.0 µM) it was 12.1%; in assay [2] (setting [7]), -9%; in assay [2] (setting [8]), 98% (active); in assay [2] (at 50.0 µM), 16.6%. Moreover, the growth inhibition in assay [3] (setting [7]) was 18%; in assay [3] (setting [8]), 99% (active); in assay [3] (at 50.0 µM), 13.2%; in assay [4] (setting [7]), 3%; in assay [4] (setting [8]), 97% (active); in assay [4] (at 50.0 µM), -7.8%. The growth inhibition in assay [5] (setting [7]) was 14%; in assay [5] (setting [8]), 98% (active); in assay [5] (at 50.0 µM), -7.5%; in assay [6] (setting [7]) it was 4%; in assay [6] (setting [8]), 97% (active); in assay [6] (at 50.0 µM) it was 5.15%.

On to `C=CC[C@]1(C(C)C(OC(C)=O)c2ccc3c(c2)OCO3)C[C@@H](OC)C=CC1=O` (stereo not given in full), for which the growth inhibition in assay [1] (setting [7]) was 10%; in assay [1] (setting [8]), 98% (active); in assay [1] (at 50.0 µM) it was 10.5%; in assay [2] (setting [7]), 10%; in assay [2] (setting [8]), 98% (active); in assay [2] (at 50.0 µM), -0.85%. The growth inhibition in assay [3] (setting [7]) was 10%; in assay [3] (setting [8]), 98% (active); in assay [3] (at 50.0 µM), -0.2%; in assay [4] (setting [7]), -3%; in assay [4] (setting [8]), 98% (active); in assay [4] (at 50.0 µM), -12.7%. Moreover, the growth inhibition in assay [5] (setting [7]) was 4%; in assay [5] (setting [8]), 98% (active); in assay [5] (at 50.0 µM), 1.4%; in assay [6] (setting [7]), 9%; in assay [6] (setting [8]) it was 98% (active); in assay [6] (at 50.0 µM), 40%.

As for `O=C(CCN(Cc1ccccc1)Cc1ccccc1)c1ccc2ccccc2c1`, the growth inhibition in assay [1] (setting [7]) was 30%; in assay [1] (setting [8]) it was 55%; in assay [1] (at 50.0 µM), 76.2% (active); in assay [2] (setting [7]), 28%; in assay [2] (setting [8]), 58%; in assay [2] (at 50.0 µM), 55.6%. The growth inhibition in assay [3] (setting [7]) is 59%; in assay [3] (setting [8]) it was 89% (active); in assay [3] (at 50.0 µM), 90.6% (active); in assay [4] (setting [7]), 33%; in assay [4] (setting [8]) it was 61%; in assay [4] (at 50.0 µM), 83.8% (active). Moreover, the growth inhibition in assay [5] (setting [7]) is 45%; in assay [5] (setting [8]), 69%; in assay [5] (at 50.0 µM), 60.1%; in assay [6] (setting [7]) it was 35%; in assay [6] (setting [8]), 68%; in assay [6] (at 50.0 µM) it was 81.4% (active).

Consider `Nc1c(F)cccc1F`, for which the growth inhibition in assay [1] (setting [7]) is -2%; in assay [1] (setting [8]), 8%; in assay [1] (at 50.0 µM) it was -16.3%; in assay [2] (setting [7]), 2%; in assay [2] (setting [8]), 0%; in assay [2] (at 50.0 µM), 11.6%. Also, the growth inhibition in assay [3] (setting [7]) was -3%; in assay [3] (setting [8]), 1%; in assay [3] (at 50.0 µM), -5.95%; in assay [4] (setting [7]), 2%; in assay [4] (setting [8]), -6%; in assay [4] (at 50.0 µM), 20.4%. The growth inhibition in assay [5] (setting [7]) was 2%; in assay [5] (setting [8]) it was 7%; in assay [5] (at 50.0 µM), -1.15%; in assay [6] (setting [7]), 0%; in assay [6] (setting [8]), 3%; in assay [6] (at 50.0 µM) it was -8.3%.

Regarding `CCCCC(CC)(CCC)CCN` (stereo not given), the growth inhibition is 1% in assay [1] (setting [7]); 93% (active) in assay [1] (setting [8]); 1.65% in assay [1] (at 50.0 µM); 1% in assay [2] (setting [7]); 65% in assay [2] (setting [8]); 1.75% in assay [2] (at 50.0 µM). Moreover, the growth inhibition is 1% in assay [3] (setting [7]); 30% in assay [3] (setting [8]); 16.6% in assay [3] (at 50.0 µM); 4% in assay [4] (setting [7]); 36% in assay [4] (setting [8]); 32% in assay [4] (at 50.0 µM). The growth inhibition was -3% in assay [5] (setting [7]); 67% in assay [5] (setting [8]); -5.95% in assay [5] (at 50.0 µM); -1% in assay [6] (setting [7]); 83% (active) in assay [6] (setting [8]); 31.4% in assay [6] (at 50.0 µM).
